Screens as filed in PubChem BioAssay.
HepG2 tox = counter-screen for TGF-b inhibitors: cytotoxicity in HepG2 cells. HepG2 CAGA-GFP viability, ATP luminescence, 18 h. Potency, µM (series often up to 46.1 µM), hits mostly cytotoxic. 410,000 tested, 0.76% active
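HepG2 CAGA-GFP cells (1000/well, DMEM with 1% FBS) received compound, then TGF-beta at 500 pg/mL final, and were incubated 18 hours at 37 degrees C. Viability was read by CellTiter-Glo luminescence. Media-only wells were set as complete cell-killing and DMSO as no toxicity.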
S2 tox = viability counter-screen for ATXN expression inhibitors; S2 cells (HEK-293 line with an ATXN2-luciferase reporter) viability, CellTiter-Fluor protease fluorescence, 24 h; Potency, µM (series often up to 56.7 µM), actives largely listed as cytotoxic; 400,000 tested, 0.49% active; AID 651635; also: nearly all actives have a fitted effect of over 40% in size
ATXN2 expr inh = reduces ATXN2 reporter expression in HEK-293 cells; HEK-293 ATXN2-luciferase reporter, luminescence, 24 h; 360,000 tested, 0.72% active; AID 1745845; Potency, µM (top dose mostly 57 µM), usual class: inhibitors; also: nearly all actives have a fitted effect of over 55% in size
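qHTS (up to 57 uM final) was run with 24 h compound exposure of reporter cells at 37 °C. Each well was multiplexed: SteadyGlo luminescence measured ATXN2-luciferase expression after a fluorogenic Gly-Phe-AFC viability readout (25 uM final).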
TGFb inhibitor = inhibitors of TGF-b signaling; HepG2 CAGA-GFP TGF-b/SMAD3 reporter, GFP fluorescence, 18 h; TGF-beta stimulated, 500 pg/mL final; Potency, µM (series often up to 46.1 µM), actives largely listed as inhibitors; 410,000 tested, 1.2% active; AID 588855; also: nearly all actives have a fitted effect of over 65% in size
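Per well, imaged GFP fluorescence of HEPG2 CAGA-GFP cells gives the signal; cells get compound, then TGF-beta (500 pg/mL final), 18 h at 37 degrees C; %Activity versus -TGF-beta and +DMSO controls.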
Hits are given with their value; [ ] = another dose, or the depositor's remark. Rows were chosen to be rich in hits. Some 2.3% of all compounds tested hit in one or more screens of this group. Calls follow the shape of the dose curve; as a rule, active = well fitted curve in the direction sought with a large enough effect; inconclusive = small, poorly fitted or top-dose-only effect, or another doubt; inactive = no such curve, though single readings can be large; an effect the other way counts as inactive or inconclusive.

Screening CCO[C@H]1[C@H](NC(=O)c2cccnc2)c2ccccc2C12CCN(C(=O)c1cc(C)n(C)n1)CC2 returned S2 tox inactive.
Screening Cc1ccc(C(c2nc3ccccc3[nH]2)n2c(-c3ccccc3)nc3ccccc32)cc1 (centres undefined) returned HepG2 tox inactive, S2 tox inconclusive, ATXN2 expr inh inactive and TGFb inhibitor 20µM.
Cc1ccc(F)c(C2C3C=CCC(C)C3C(=O)N2Cc2ccccc2)c1 (centres undefined) was read as HepG2 tox inactive and TGFb inhibitor inconclusive.
O=C(NC1CCN(Cc2ccccc2)CC1)c1cccc(S(=O)(=O)Nc2ccc(SC(F)F)cc2)c1 was read as HepG2 tox inactive, S2 tox inactive, ATXN2 expr inh inconclusive and TGFb inhibitor 11µM.
`C[C@H]1CN([C@@H](C)CO)S(=O)(=O)c2ccc(Br)cc2O[C@@H]1CN(C)Cc1cccc(F)c1` gave HepG2 tox 13µM, ATXN2 expr inh inactive and TGFb inhibitor 18µM.
`CON(C)C(=O)CCN(C(=O)OC(C)(C)C)c1ccccc1` gave HepG2 tox 0.56µM, S2 tox inactive, ATXN2 expr inh inactive and TGFb inhibitor inactive.
For Cc1ccc(C)c(S(=O)(=O)/N=C2\C=C(NS(=O)(=O)c3ccccc3)C(=O)c3ccccc32)c1 the results were HepG2 tox inactive, S2 tox inactive, ATXN2 expr inh inactive and TGFb inhibitor inconclusive.
For CC(C)(C)NCC(O)CON=C1c2ccccc2-c2ccccc21 (centres undefined) the results were HepG2 tox 11.2µM, ATXN2 expr inh inactive and TGFb inhibitor inconclusive.
For Cc1ccccc1-c1cccc([C@@H]2C[C@H]3[C@H](CON3C)CN2Cc2ccccc2)c1 the results were HepG2 tox inactive, S2 tox inactive, ATXN2 expr inh inactive and TGFb inhibitor 14.1µM.
Screening C=C1C=C(C)n2ncc(C(=O)N(CCc3ccccc3)Cc3ccccc3)c2N1 returned HepG2 tox inactive and TGFb inhibitor inconclusive.
`Cc1cc(C)cc(NC(=O)CCc2nc3sc4c(c3c(=O)[nH]2)CCCC4)c1` gave HepG2 tox inactive, S2 tox inconclusive, ATXN2 expr inh 8.9µM and TGFb inhibitor inconclusive.
CCCCNc1cc(NC(C)=O)cc2cc(OC)c(OC)cc12 was read as HepG2 tox inactive, S2 tox inactive, ATXN2 expr inh inactive and TGFb inhibitor 10µM.
OC(C[n+]1ccccc1Cl)c1ccccc1 (centres undefined) was read as HepG2 tox inactive and TGFb inhibitor inactive.
Screening C(=C\c1ccccc1)/CN1CCN(C(c2ccccc2)c2ccccc2)CC1 returned HepG2 tox inactive, S2 tox inactive, ATXN2 expr inh inactive and TGFb inhibitor inactive.
CCN1CCC(O)(C#Cc2ccccc2)CC1 was read as HepG2 tox inactive, S2 tox inactive, ATXN2 expr inh inactive and TGFb inhibitor inactive.
`Cc1cccc(OCC(=O)NCc2ccccc2)c1` gave HepG2 tox inactive, S2 tox inactive, ATXN2 expr inh inactive and TGFb inhibitor inactive.
`Cc1ccc(S(=O)(=O)NC(C)(C)CN2CCC(Cc3ccccc3)CC2)cc1` gave HepG2 tox inactive, S2 tox inactive, ATXN2 expr inh inactive and TGFb inhibitor 18µM.
Cc1ccc(C(=O)Sc2cccccc2=O)cc1 was read as HepG2 tox 1.4µM, ATXN2 expr inh inconclusive and TGFb inhibitor 0.89µM.
For Cc1c(O)c2c(c(C(=O)/C=C/c3ccccc3)c1O)OC(C)(C)C=C2 the results were HepG2 tox inactive and TGFb inhibitor 11.2µM.
For C(=N\NC1=Nc2cccc3cccc1c23)/c1ccccn1 the results were HepG2 tox inactive, S2 tox inconclusive and TGFb inhibitor 2µM.
`CCOc1cc(CNCCCN2CCOCC2)cc(Br)c1OCc1ccccc1Cl` gave HepG2 tox inactive, S2 tox inconclusive, ATXN2 expr inh inactive[11.3 µM] and TGFb inhibitor 14.1µM.
`Cn1cc([N+](=O)[O-])c(C(=O)Nc2ccc(C3CCCCC3)cc2)n1` gave HepG2 tox inactive, S2 tox inconclusive, ATXN2 expr inh inactive and TGFb inhibitor inconclusive.
CC1C/C(=C/c2ccncc2)C(=O)/C(=C/c2ccncc2)C1 (centres undefined) was read as HepG2 tox 5.6µM, S2 tox inconclusive and TGFb inhibitor 5.6µM.
